Reference: PubChem BioAssay (NCATS)
Results filed as inconclusive are left out. Entries that show only a call come without a potency. Values without a mark were called inactive. Activity calls are given as the source filed them. Calls come from the whole dose curve; as a rule, active = well fitted inhibition curve with a large enough effect; inconclusive = small, poorly fitted or top-dose-only effect; inactive = flat fitted curve, though single readings scatter.

Assay: P-glycoprotein substrates identified in KB-8-5-11 adenocarcinoma cell line, qHTS therapeutic library screen (AID 1346987); note: nearly all actives have a fitted effect of over 65% in size
Settings: KB-8-5-11 (P-gp overexpressing) viability, CellTiter-Glo, 72 h; series mostly up to 44.5 µM
How it was run: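 P-gp-mediated resistance screen: KB-8-5-11 cells treated 72 h with compounds in dose-response. CellTiter-Glo viability.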
Potency is the fitted concentration of half-maximal effect.

SMILES	Potency	activity change, negative = cytotoxicity
C=C(C(=O)O)[C@@H]1CC=C(CCC(C)=O)[C@@H](C)CC1	inactive	
C=C1C(=O)O[C@@H]2[C@H]3C(C)=CC(=O)C3=C(C)[C@@H](OC(=O)/C(C)=C\C)[C@H](O)[C@@H]12	inactive	
CCCC1(CCC)CCC2(CCN(CCCN(CC)CC)C2)CC1	2.31 µM (active)	
CC1(C)SCCN(S(=O)(=O)c2ccc(Oc3ccncc3)cc2)[C@H]1C(=O)NO	inactive	
N[C@@H]1c2cccnc2[C@H](OC(=O)N2CCC(n3c(=O)[nH]c4ncccc43)CC2)CC[C@H]1c1cccc(F)c1F	inactive	
COC(=O)C[C@](O)(CCCC(C)(C)O)C(=O)O[C@@H]1C(OC)=CC23CCCN2CCc2cc4c(cc2[C@H]13)OCO4 (some centres undefined)	13 µM (active)	
C=C1CC[C@@H]2[C@](C)(CO)[C@H](O)CC[C@@]2(C)[C@@H]1CC(=O)C1=CCOC1=O	inactive	
Cc1csc(N(C(=O)CSc2ccc(-c3ccccc3)nn2)C2CC2)n1	inactive	
C=CC(C)(O)CC/C=C(\C)C(=O)OC1C(O)C(CO)OC(OC(=O)C23CCC(C)(C)CC2C2=CCC4C5(C)CCC(OC6OC(COC7OCC(OC(C)=O)C(O)C7OC7OC(COC(C)=O)C(O)C(O)C7OC(C)=O)C(O)C(O)C6OC6OCC(O)C(O)C6O)C(C)(C)C5CCC4(C)C2(C)C(O)C3O)C1OC1OCC(OC2OCC(O)C(OC3OCC(O)C(O)C3O)C2O)C(O)C1O (centres undefined)		-2.64% [at 5.11 µM]
CC1CCCC[C@H]2C(=O)C=C[C@H](O)[C@@H]2CC(=O)O1 (some centres undefined)	7.31 µM (active)	
O=C(NC[C@H]1CN(c2ccc(N3CCOCC3=O)cc2)C(=O)O1)c1ccc(Cl)s1	inactive	
C/C=C/C=C/C=C/C(=O)O[C@@H]1C=C2COC(=O)[C@]2(O)[C@@]2(C)CCCC(C)(C)[C@H]12	inactive	
S=C(c1ccc(-c2ccc(Cl)c(Cl)c2)o1)N1CCCCC1	inactive	
O=C(c1ccc(OC(F)F)c(C#Cc2ccccn2)c1)N1Cc2cccnc2C1	inactive	
CC#C[C@@H](CC(=O)O)c1ccc(OCc2cccc(-c3ccc(C(F)(F)F)cc3)c2)cc1	inactive	
C[C@@H](Nc1ncnc2[nH]c(-c3ccc(O)cc3)cc12)c1ccccc1	8.2 µM (active)	
O=S(=O)(N[C@H]1CCCC[C@@H]1N1CCOCC1)c1ccc(Cl)cc1	inactive	
Cc1cnn(-c2ccccc2)c1NC(=O)COCc1ccccc1	inactive	
Cn1ncnc1[C@H]1c2n[nH]c(=O)c3cc(F)cc(c23)N[C@@H]1c1ccc(F)cc1	inactive	
C=CC1(C)CC(O)C(C(=C)C(=O)OC)C(O)C1C(=C)CO (centres undefined)	inactive	

SMILES	Potency	activity change, negative = cytotoxicity
COc1cc(C(=O)O)ccc1NC(=O)C1NC(CC(C)(C)C)C(C#N)(c2ccc(Cl)cc2F)C1c1cccc(Cl)c1F (centres undefined)	inactive	
Cc1cc2c(c(=O)o1)C=C1CC[C@H]([C@H](C)Cn3cnc(=N)c4[nH]cnc43)C[C@@H]1O2	inactive	
CCCn1ncc(CN2CCCC(C(=O)c3cccc(OC(C)C)c3)C2)c1C (centres undefined)	inactive	
COc1ccc(S(=O)(=O)Nc2cc(Cl)cc(Cl)c2OC)cc1N1CCNCC1	inactive	
COc1cc([C@@H]2c3cc4c(cc3C(O[C@@H]3O[C@@H]5COC(c6cccs6)O[C@H]5[C@H](O)[C@H]3O)C3COC(=O)[C@@H]32)OCO4)cc(OC)c1O (some centres undefined)	inactive	
CC(C)c1c(O)ccc2c1CC[C@H]1C(C)(C)CCC[C@]21C	inactive	
C=C[C@@]1(C)C=C2C(=O)C(O)=C3[C@](C)(C(=O)O)CC[C@@H]4C[C@]34[C@]2(O)C(=O)C1	10.1 µM (active)	
COc1cc2c(Nc3cc(F)c(Cl)c(Cl)c3)ncnc2cc1OCC1CCCN(C)CCC1	16.4 µM (active)	
Cc1[nH]c2ccccc2c1CCNCc1ccc(/C=C/C(=O)NO)cc1	0.366 µM (active)	
CN(C)[C@@H]1CCc2[nH]c3ccc(NC(=O)c4ccc(F)cc4)cc3c2C1	inactive	
COc1cc2nc(C3CC3)nc(N3CCN(c4ccccc4OC)CC3)c2cc1OC	20.6 µM (active)	
C[C@@H](NC(=O)C(=O)c1c[nH]c2ccc([N+](=O)[O-])cc12)c1ccccc1	inactive	
COc1ccc(S(=O)(=O)n2cnc3cc(C)c(C)cc32)cc1	inactive	
CC(O)(C(=O)C1CC1(CO)COC1OC(CO)C(O)C(O)C1O)C1C(O)CC2C3CC=C4CC(O)CC(O)C4(C)C3C(O)CC21C (centres undefined)	0.611 µM (active)	
CC(C)c1cccc(C(C)C)c1NC(=O)Nc1ccc(Sc2ccc([N+](=O)[O-])cc2)cc1	5.8 µM (active)	
CC[C@H]1OC(=O)[C@H](C)[C@@H](O[C@H]2C[C@@](C)(OC)[C@@H](O)[C@H](C)O2)[C@H](C)[C@@H](O[C@H]2O[C@H](C)C[C@H](N(C)C)[C@H]2O)[C@](C)(O)C[C@@H](C)C(=O)[C@H](C)[C@@H](O)[C@]1(C)O	inactive	
CCC(CC)(NC(=O)C(C)C)C(=O)N[C@@H](CCCN=C(N)N)C(=O)NC1(C(=O)NC(c2ccc(F)cc2)c2ccc(F)cc2)CCCC1	inactive	
CCC(=O)N1CCOc2c(cc(-c3ccc(OC)c(OC)c3)cc2OC[C@H]2CCCN(C)C2)C1	inactive	
CCC(C)C(=O)O[C@H]1[C@@H](OC(=O)c2ccoc2)C[C@](C)(O)[C@]23OC(C)(C)[C@H](C[C@H](OC(=O)c4ccoc4)[C@]12COC(C)=O)[C@H]3OC(C)=O (some centres undefined)	inactive	
